Bioassay records deposited in PubChem by National Center for Advancing Translational Sciences (NCATS).
Pf growth 96h: P. falciparum growth inhibition at 96 hour, primary screen for plastid delayed-death inhibitors; P. falciparum luciferase reporter growth, 96 h; Potency, µM (top dose mostly 28.7 µM), for inactives: at the highest dose activity change, negative = inhibition, most hits filed as inhibitors; hit rate 6.9% among 320,000; AID 504834; note: potency is the fitted concentration of half-maximal effect; % is set by controls: 0 for no effect and ±100 for the full control effect
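Compounds incubated with erythrocytes infected by luciferase-expressing P. falciparum (2% hematocrit, 0.05% parasitemia final) for 96 hours, 37 C in 5% CO2. Growth inhibition scored as decreased luciferase luminescence.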
CHX counter: affects cycloheximide protein synthesis inhibition readout, counter-screen | cell reporter, cycloheximide protein synthesis inhibition counterscreen | max response, % | hit rate 12% among 300,000; in the data active = max response mostly above about 13%, no sharp cut-off; inactive = mostly below about 14%; note: read at 38.3 µM for the half of the compounds with a filed dose; 0% is about no effect
HCV inhibitor: inhibitors of hepatitis C virus infection. Huh7.5.1 HCVcc-Cre infection, luciferase reporter, 44 h. hit rate 3.4% among 340,000. Potency, µM (series often up to 41.8 µM), for inactives: at the highest dose activity change, negative = inhibition, usual class: inhibitors; note: potency is the fitted concentration of half-maximal effect; % is set by controls: 0 for no effect and ±100 for the full control effect
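Seed cells (1,000/well) for 4 h; treat with compound and infect with HCVcc-Cre, moi about 0.5. Incubate 44 h, then detect luciferase activity.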
Pf growth 48h: inhibits P. falciparum growth in the first generation, 48 h | P. falciparum luciferase growth in erythrocytes, 48 h | Potency, µM (series often up to 28.7 µM), for the others: at the top dose activity change, negative = inhibition, usual class: inhibitors | AID 504832 | hit rate 5.9% among 310,000; note: potency is the fitted concentration of half-maximal effect; % is set by controls: 0 for no effect and ±100 for the full control effect
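Here the parasites carry a stable luciferase gene and grow inside erythrocytes in Albumax-based RPMI medium with compound for one erythrocytic cycle. Activity is scored as loss of luminescent signal.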
Shiga toxin inh: blocks Shiga toxin action in Vero cells; Vero cells, Shiga toxin protein synthesis inhibition reporter; inhibition, % at 38.7 µM; hit rate 9.2% among 290,000; AID 2315; in the data active = inhibition mostly above about 28%, no sharp cut-off; inactive = mostly below about 43%; note: 0% is about no effect
HCMV inh: blocks human cytomegalovirus replication; HFF cells, HCMV-luciferase reporter, 72 h; active compounds read low; activity change, negative = inhibition, % at 57.5 µM; hit rate 4.5% among 410,000; AID 1259415; in the data active = activity change below about -60%; inconclusive = no clear call, values can overlap the other calls; inactive = above about -39%; note: % is set by controls: 0 for no effect and ±100 for the full control effect
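Screen run at 2 compound doses on HFFs infected with reporter HCMV, MOI 1 PFU/cell. Luciferase activity from cell lysates at 72 h post infection gave inhibition relative to buffer-only and Salinomycin wells.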
The depositor's hits bear a star; ? = inconclusive; nt = not tested or not shown; [ ] = remark or other dose. This is a sample that favours compounds with a hit; in the whole collection about 21% have one here. Unless noted, calls come from the whole dose curve; as a rule, active = well fitted inhibition curve with a large enough effect; inconclusive = small, poorly fitted or top-dose-only effect, or another doubt; inactive = no such curve, though single readings can be large or run the other way.

SMILES	Pf growth 96h	CHX counter	HCV inhibitor	Pf growth 48h	Shiga toxin inh	HCMV inh
CC1CCCN(C(=O)COC(=O)c2cc(-c3cccs3)nn2-c2ccccc2)C1 (configuration not stated)	43.2%	nt	7.2%	0.9%	nt	-9.6
CN(Cc1ccccc1)C(=O)COC(=O)c1cc(S(=O)(=O)N(C)C)ccc1N1CCCC1	11.7µM*	nt	?	9.28µM*	nt	-16.9
Cc1cc(NCCC(C)C)n2nc(C)c(-c3ccccc3)c2n1	nt	15.9	8.91µM*	9.28µM*	37.3	12.0
COc1ccccc1NC(=O)c1ccc(NC(=O)C2COc3ccccc3O2)cc1 (configuration not stated)	-25.9%	-2.1	?	-0.5%	32.1	-6.1
Cc1cccc(NC(=O)c2cc(NC(=O)C3CCCCC3C(=O)O)ccc2Cl)n1 (configuration not stated)	10.4%	0.4	?	-7.8%	-3.8	-3.7
O=C(COc1ccc(Br)cc1)NNC(=O)c1ccc(-n2cncn2)c([N+](=O)[O-])c1	-9.1%	nt	2.4%	-0.7%	nt	1.1
COc1ccc(OCC(=O)N2N=C(C)CC2(O)C(F)(F)F)cc1 (configuration not stated)	?	-0.8	12.5%	7.6%	14.7	-3.6
O=C(NCCCn1ccnc1)c1cc(-c2cccnc2)nc2ccc(Br)cc12	1.47µM*	-3.9	21.3%	11.7µM*	-17.4	-26.0
O=C1NC(=Nc2ccc(O)cc2)S/C1=C/c1ccco1	?	17.2*	?	-1.6%	22.4	-1.1
CC(=O)c1ccc(OCc2cc(C(=O)N(C)Cc3ccccn3)no2)cc1	10.4µM*	62.2*	nt	7.4%	52.0*	87.4
CC(C)(C)OC(=O)N1C(=O)[C@](OC(=O)c2ccccc2)(c2ccccc2)c2cccc(F)c21	nt	nt	nt	nt	nt	-13.6
CCc1ccc(-c2nn(CC(=O)NCc3ccccc3)c3c2cnc2ccc(C)cc23)cc1	nt	nt	nt	nt	nt	4.5
Cc1ccc(NC(=O)COC(=O)c2cccnc2Cl)cc1S(=O)(=O)N1CCOCC1	nt	nt	8.1%	nt	nt	-0.8
COc1ccc(Nc2oc(-c3ccc(F)cc3)nc2C#N)cc1	49.2%	35.4*	0.8%	71.7%	73.3*	15.3
COc1ccccc1N1CCN(C(=O)c2cc3c(=O)n(C)c4ccccc4c3n2C)CC1	7.38µM*	-2.0	3.8%	nt	-7.7	20.2
CN(CC(=O)NCC1CCCCC1)S(=O)(=O)c1ccc(F)cc1	0.0%	-1.5	-2.1%	18.9%	0.3	-62.5*
O=C(N=Nc1c(O)[nH]c2ccccc12)c1cccc(S(=O)(=O)N2CCCCC2)c1	3.29µM*	12.3*	3.8%	9.28µM*	63.2*	-4.0
Cc1ccc(C(=O)CNc2ccc(Br)cc2)cc1	0.0%	10.2	-5.9%	31.7%	44.0*	14.0
CC(C)[C@H](NS(=O)(=O)c1cccc(C(F)(F)F)c1)C(=O)OCC(N)=O	29.8%	-0.7	21.3%	-6.1%	-8.2	?
O=C(NCc1ccccc1)c1cccc(S(=O)(=O)N2CCCCC2)c1	26.2%	-2.3	-14.9%	11.5%	-4.8	46.7
CCOc1ccc2nc(N3CCCC(C(=O)Nc4cc(Cl)c(OC)cc4OC)C3)sc2c1 (configuration not stated)	nt	nt	nt	nt	nt	30.1
CCCn1nnc(NC(=O)/C=C/c2ccc(C(C)C)cc2)n1	?	12.5	?	?	20.7	-32.3
CCOc1ccc(CN2CCC(n3nccc3NC(=O)c3ccccc3OC)CC2)cc1	?	9.5	-21.4%	-6.0%	26.5	-20.6
O=C(NC1CCCC1)C(c1ccco1)N1CCC(O)(c2ccc(Cl)cc2)CC1 (configuration not stated)	nt	nt	nt	nt	nt	44.1
O=c1[nH]c(-c2ccc(Cl)cc2)nc(=S)[nH]1	19.0%	-0.3	13.8%	4.2%	1.9	22.6
SMILES	Pf growth 96h	CHX counter	HCV inhibitor	Pf growth 48h	Shiga toxin inh	HCMV inh
Cc1cc(OCC(=O)NC2CC2)c2c(C)cc(=O)oc2c1	3.5%	-4.6	-1.5%	-11.6%	-6.1	nt
O=C(CCS(=O)(=O)c1ccc(Cl)cc1)Nc1ccccc1Br	224.0%	0.3	3.2%	3.3%	3.3	-97.7*
O=C(COC(=O)c1n[nH]c2ccccc12)c1cc(F)ccc1F	12.2%	30.4*	0.8%	-11.4%	44.0*	-23.4
CC(C)(C)c1ccc(NC(=S)NCc2cccnc2)cc1	-1.9%	6.8	31.6µM*	3.9%	16.7	-13.2
COc1cccc(C2c3[nH]c4ccccc4c3CCN2Cc2cccn2-c2ncccn2)c1 (configuration not stated)	5.22µM*	-2.9	-19.8%	?	20.5	36.1
CCOC(=O)c1cn(-c2ccccc2)nc1-c1ccncc1	1.4%	-2.4	10µM*	?	-10.9	-17.2
O=C(c1ccc(Cl)cc1)N1CCC(=O)N(C(CO)Cc2ccccc2)CC1 (configuration not stated)	nt	nt	-24.5%	nt	nt	2.3
O=C(NCCOc1ccc(Cl)cc1)c1cccc(S(=O)(=O)N2CCCC2)c1	?	nt	15.8µM*	?	nt	-68.3*
CCOC(=O)CN(C(=O)COc1ccc2c(C)cc(=O)oc2c1)c1ccc(OCC)cc1	72.0%	-1.6	-3.5%	?	-4.3	?
Cc1ccc(S(=O)(=O)N(CC#N)CC#N)cc1	261.0%	-2.3	14.5%	15.6%	-11.1	-26.2
Nc1nc(-c2ccc(S(=O)(=O)N3CCCCC3)cc2)cs1	13.1µM*	nt	?	?	nt	-12.3
COc1ccc(Oc2ncccc2[N+](=O)[O-])cc1	11.7µM*	8.1	-9.3%	?	38.1	14.2
Cc1ccc(NC2CCCCC2NS(=O)(=O)c2ccccc2)c(C)c1 (configuration not stated)	?	2.6	?	?	11.0	-14.7
Cc1ccc(-c2cn3cccnc3n2)cc1	?	27.8*	27.1%	342.9%	71.4*	-15.0
C/C(CCc1oc2c(Br)cc(Br)cc2c1-c1ccc(C)o1)=N\O	-8.2%	-1.9	?	?	-1.9	-8.8
COc1ccc(NS(=O)(=O)c2cc(NC(=O)C3CC3)ccc2N2CCCCC2)cc1	10.4µM*	-2.6	11.2µM*	-26.7%	2.2	-101.0*
CCCC[C@H]1C2=C3[C@@H](CC(C(=O)OC)=C[C@@H](C(=O)OC)[C@H]3C(C)(C)C2=O)n2c(=O)n(-c3ccccc3)c(=O)n21	nt	-4.0	-27.0%	nt	1.4	6.3
COC(=O)C1=C(C)NC(C)=C(C(=O)OC)C1c1ccccc1OCc1c(C)no[n+]1[O-]	6.3%	-1.7	10.5%	11.7µM*	10.7	-22.6
CC(C)(C)OC(=O)NCCC(=O)N/N=C/c1ccc2ncccc2c1	-12.1%	-1.1	-16.7%	-16.8%	24.8	89.3
CCNc1ccccc(-c2ccc3ccccc3n2)c1=O	305.9%	40.5*	18.6%	215.3%	133.8*	48.4
C=CCN1C(=O)CN=C1Nc1ccc(F)cc1	?	-1.3	-6.0%	10.4µM*	-0.7	-34.0
CC(=O)c1ccc(-c2c(C3C4C=CCC(C)C4C(=O)N3Cc3ccccc3)ccc3ccccc23)cc1 (configuration not stated)	nt	21.3	nt	nt	3.3	nt
